High-throughput results from PubChem BioAssay.
Compounds with a hit are over-represented: about 4.6% of the library has one in this group of screens.
D1 PAM = potentiators of human D1 dopamine receptor. P21728. HEK293 TREx D1 cells, calcium flux, dopamine EC20 potentiation. potentiation, % at 10 µM. 0.036% of 360,000 active. AID 504651; in the data active means potentiation above about 30%; further: 0% is about no effect
TRHR enhancer-1 = allosteric enhancers of human TRH receptor | P34981 | TRHR cells, fluo-8 calcium fluorescence, EC20 TRH enhancement | enhancement, % at 2 µM | 0.66% of 360,000 active; in the data active means enhancement above about 30%; further: 0% is about no effect
Target sequence (P34981 whole entry, looked up): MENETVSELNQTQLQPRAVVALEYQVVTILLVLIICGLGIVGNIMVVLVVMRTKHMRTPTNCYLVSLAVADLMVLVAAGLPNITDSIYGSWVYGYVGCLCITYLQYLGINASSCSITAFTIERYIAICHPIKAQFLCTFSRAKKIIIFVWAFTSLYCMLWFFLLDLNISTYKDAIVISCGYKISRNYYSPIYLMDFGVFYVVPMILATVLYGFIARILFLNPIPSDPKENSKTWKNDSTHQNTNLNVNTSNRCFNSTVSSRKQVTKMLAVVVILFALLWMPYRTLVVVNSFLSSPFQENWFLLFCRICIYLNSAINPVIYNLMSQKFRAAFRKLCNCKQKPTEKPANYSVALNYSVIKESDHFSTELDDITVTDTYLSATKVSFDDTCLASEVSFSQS
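Enhancer read-out: after compound pinning and an initial kinetic agonist-mode read, an EC20 of TRH (10 nM final) was injected and fluo-8 calcium signal (Ex 480/Em 530) followed at 1 s/cycle for 100 cycles in TRHR-expressing cells.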
TRHR agonist-1 = agonists of human TRH receptor; P34981; TRHR cells, calcium flux fluo-8, FDSS agonist mode; activation, % at 2 µM; 0.18% of 360,000 active; in the data active means activation above about 30%; further: 0% is about no effect
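TRHR-expressing cells, plated overnight in medium with 10% serum, were loaded with fluo-8 calcium dye at room temperature. After a 10 s baseline, library compound was pin-added and calcium release was recorded kinetically (ex 480/em 530) as agonist response.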
D1 antag = human D1 dopamine receptor antagonism; P21728; HEK293 TREx D1 cells, calcium flux, dopamine EC80; hits give low values; activity change, negative = inhibition, % at 10 µM; 3.2% of 360,000 active; AID 504652; in the data active means activity change below about -30%; further: on the % scale 0 is the no-effect control and ±100 the full control effect
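HEK293 T-REx cells expressing inducible, force-coupled D1 receptor; no-wash Ca dye, 30–90 min RT. Cmpd → 180 s read at 1 Hz → EC80 DA → 180 s read.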
D1 agonist = agonists of human D1 dopamine receptor. P21728. HEK293 T-REx D1 cells, calcium flux, agonist mode. activation, % at 2 µM. 1% of 360,000 active; in the data active means activation above about 30%; further: 0% is about no effect
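Agonism was scored from calcium flux recorded over 180 s (1 read/s) after pintool compound addition, following a 10-cycle baseline. Cells were inducible force-coupled HEK293 TREx D1, plated overnight at 30 C and loaded with no-wash calcium dye.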
TRHR enhancer-2 = confirmation of human TRH receptor allosteric enhancers. shares compounds with TRHR enhancer-1. TRH receptor cell assay, enhancer confirmation qHTS. activity change, negative = inhibition, % at 46.1 µM. 970 tested, under 10 active;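 further: compound effect scored on response to added TRH at EC20 of 10 nM; 0% is about no effect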
TRHR agonist-2 = confirmation of human TRH receptor agonists. shares compounds with TRHR enhancer-1. TRHR-expressing cells, agonist activation read-out. Potency, µM (series often up to 46.1 µM), for the others: at the highest dose activation, usual class: activators. 8% of 970 active. AID 493078; further: potency means the concentration at half of the fitted maximal effect; 0% is about no effect; nearly all actives have a fitted effect of over 75% in size
* marks the source's active call; other numbers are inactive results; ? = inconclusive; / = no result shown. Unless noted, the call rests on the fitted dose curve; in most records, active means well fitted curve in the direction sought with a large enough effect; inconclusive means small, poorly fitted or top-dose-only effect, or another doubt; inactive means no such curve, though single readings can be large; an effect the other way counts as inactive or inconclusive.

SMILES	D1 PAM	TRHR enhancer-1	TRHR agonist-1	D1 antag	D1 agonist	TRHR enhancer-2	TRHR agonist-2
Cc1ccc(C(CC(=O)c2ccc(Cl)cc2)C(=O)O)cc1 (configuration not stated)	-3	1	0	13	2	/	/
O=C(Cc1ccc(Cl)cc1)Nc1ccccc1C(=O)N1CCCC1	-4	70*	0	6	10	?	-1%
O=C(CNC(=O)c1ccccc1)NC1(C(=O)NC2CCCCC2)CCCCC1	5	53*	1	8	3	-16	-1%
CCOc1ccc(NC(=O)c2nn(C)c3c2CS(=O)(=O)c2ccccc2-3)cc1	-2	8	0	13	4	/	/
O=C(CCc1nc(-c2cccs2)no1)Nc1ccccc1[N+](=O)[O-]	0	6	0	-19	5	/	/
CCOC(=O)c1cc(S(=O)(=O)NCc2cccc(Cl)c2)[nH]n1	-1	3	0	10	2	/	/
CN(CC(=O)NCc1ccc2c(c1)OCO2)S(=O)(=O)c1ccc(F)cc1	2	43*	0	0	1	8	-1%
Cc1ccc(/C=C/c2nc3ccccc3[nH]2)o1	-5	46*	1	2	0	?	8%
NS(=O)(=O)c1ccc(NC(=O)CSC2CCCCC2)cc1	0	45*	0	-15	1	-1	0%
COc1nc(C)ccc1-c1noc(-c2ccccn2)n1	-6	0	0	-9	-2	/	/
Cc1cc(=O)n(Cc2ccccc2)c2c1c(C)nn2C	-5	12	0	-12	5	/	/
COc1ccccc1CNC(=O)c1ccc(OC(F)F)c(OC)c1	-5	51*	-1	6	1	-5	1%
O=C(Cn1c(=O)c2ccccc2n(CC(=O)Nc2ccc(Cl)cc2)c1=O)NCCc1ccccc1	0	-1	2	-1	5	/	/
CCn1c(=N)c(C(=O)NC2CCCC2)cc2c(=O)n3cc(C)ccc3nc21	0	3	0	6	2	/	/
Cc1ccc(-c2csc3ncnc(N4CCN(Cc5ccccc5)CC4)c23)cc1	-5	54*	0	6	2	-3	-1%
CCCCn1nnnc1SCC(=O)NNC(=O)C1CCCCC1	-2	42*	-1	-6	2	-4	1%
CN1CCS/C1=C/C=C1\SC(=S)N(CC(=O)O)C1=O	-4	-3	27	9	42*	4	21µM*
COc1ccc(C(=O)Nc2nnc(SCc3cc(=O)n4cc(Cl)ccc4n3)s2)cc1	-2	0	0	0	-1	/	/
CC(=O)NCCC1CCN(c2nc3nonc3nc2N(C)Cc2ccccc2)CC1	-5	47*	0	10	2	-4	0%
Cc1nn(C)c(C(=O)NC(=S)Nc2ccccc2Br)c1Cl	8	22	75*	-4	2	-16	13µM*
CCC(Oc1ccccc1)C(=O)Nc1ccccc1OCc1cc(=O)n2ccccc2n1 (configuration not stated)	-2	6	0	-8	-1	/	/
CCOc1ccccc1-c1c2cc(O)c(=O)cc-2oc2cc(O)c(O)cc12	-3	1	31*	12	53*	-15	0.73µM*
CC(C)(C)OC(=O)N1CCC(c2c(C(=O)Nc3cccc(C(F)(F)F)c3)cnn2-c2ccc(F)cc2F)CC1	-4	14	1	-25	4	/	/
CCn1c(SCc2c(F)cccc2Cl)nc(=O)c2c(C(=O)OC)cc(C3CC3)nc21	3	-1	0	32	2	/	/
O=C(c1cccc(Cl)c1)N1c2ncnn2C2(CCCCC2)[C@@H]2CCCC[C@@H]21	-1	6	-1	-7	4	/	/
SMILES	D1 PAM	TRHR enhancer-1	TRHR agonist-1	D1 antag	D1 agonist	TRHR enhancer-2	TRHR agonist-2
Oc1c(/C=N/c2ccccn2)sc2ccccc12	-2	41*	7	10	14	7	?
CC(C)C[C@H](NC(=O)OC(C)(C)C)C(=O)N/N=C/c1ccc2nccnc2c1	-12	53*	0	-13	1	-5	1%
Cc1ccc(C(=O)c2cn(CC(=O)NC3CCCCC3)c3nc(C)ccc3c2=O)cc1	4	-8	-1	-1	0	/	/
O=[S+]([O-])(c1cc2ccccc2o1)N1CCN([S+](=O)([O-])c2c(F)cccc2F)CC1	4	-2	1	15	2	/	/
O=C(c1ccco1)n1nc(-c2ccccc2)nc1NCc1ccc(F)cc1	1	4	0	10	0	/	/
COC(=O)c1c(C)oc2ccc(NS(=O)(=O)c3cccs3)cc12	-2	53*	-1	-14	12	-8	3%
Cn1ncc(Cl)c1C(=O)Nc1ccc2c(c1)CCC2	3	3	0	-5	2	/	/
CCN1CCN(CCCNC(=O)Cn2nc(C)n3c(cc4cc(C)ccc43)c2=O)CC1	-5	-1	0	0	0	/	/
COc1ccc(/C=C2\SC(=O)N(CCC(=O)Nc3ccccc3)C2=O)cc1OC	-4	57*	0	2	1	-3	4%
CCCCN(C)C(=O)c1ccc2c(c1)N(Cc1cccc(Cl)c1)C(=O)c1ccccc1S2=O (configuration not stated)	7	-4	0	18	3	/	/
Nc1ncnc(Nc2ccc(F)c(Cl)c2)n1	1	45*	0	-12	1	-2	2%
O=C(Cn1c(=O)n(Cc2ccc(F)cc2)c(=O)c2sc3ccccc3c21)NCc1ccccc1Cl	2	9	1	7	1	/	/
Cc1ccccc1Cn1c(=O)n(CCc2ccccc2)c(=O)c2sc3ccccc3c21	0	12	-1	-2	7	/	/
Cc1ccc2cc(NC(=O)c3ccccc3C)ccc2n1	6	50*	0	20	2	2	1%
CCN(CC)c1ccc2cc(NC(=O)CCC(=O)O)c(=O)oc2c1	-4	5	26	6	56*	10	21µM*
Cc1cc(C)nc(NN2C(=O)/C(=C/c3ccc(O)cc3)SC2=S)n1	-1	7	36*	19	43*	-6	21µM*
O=C(CSc1ccc(Br)cc1)N1CCN(C(=O)c2ccco2)CC1	-5	60*	-1	-26	3	-3	0%
CCc1c(C)nc(SCC(=O)N2CCN(c3ccccc3OC)CC2)[nH]c1=O	-5	-11	-1	-4	2	/	/
